High-throughput results: PubChem BioAssay, National Center for Advancing Translational Sciences (NCATS)
The list is not random: actives were taken first. Their share in the collection is about 9.3%.
SMN2 splice up: enhancers of SMN2 splice variant expression | HEK293 SMN2-luciferase splicing reporter, luminescence, 30-36 h | Potency, µM (titrated, usually from 46.1 µM), without a hit: at the highest dose activity change, positive = activation, actives largely listed as activators | 210,000 tested, 2.8% active; further: % of control where 0% means no effect; nearly all actives have a fitted effect of over 55% in size
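HEK293 cells carry an SMN2 […]–luciferase reporter in which exon 7 inclusion puts luciferase in frame. Cells were plated 10-12 h before compound addition, then incubated 30-36 h at 37C. ONE-Glo luminescence was read; sodium butyrate at 4.5 mM final served as control.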
ELG1 genotox: genotoxicity induction in ELG1-luciferase HEK293T cells; HEK293T ELG1-luciferase reporter, luminescence, 16 h; Potency, µM (highest dose often 46 µM), without a hit: at the top dose activity change, positive = activation, actives largely listed as activators; 330,000 tested, 1.3% active; AID 504466; further: % of control where 0% means no effect; nearly all actives have a fitted effect of over 60% in size
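16 hr compound incubation (37 °C, 5% CO2) of HEK293T cells carrying luciferase-tagged ELG1; luciferase then measured by ONE-Glo luminescence after 30 min at RT.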
ELG1 repair inh: blocks ELG1-dependent DNA repair in HEK293T cells | Potency, µM (series often up to 46.1 µM), for inactives: at the highest dose activity change, negative = inhibition, hits mostly inhibitors | 330,000 tested, 2.3% active | HEK293T ELG1-luciferase reporter, luminescence, 16 h; DNA damage induced by 5-fluorouridine | AID 504467; further: on the % scale 0 is the no-effect control and ±100 the full control effect; nearly all actives have a fitted effect of over 55% in size
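Reporter activity after DNA damage by 5-fluorouridine is monitored. Compound-treated cells incubate 16 hr at 37 °C, then ONE-Glo is added for 30 min before luminescence reading.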
FLuc counter: firefly luciferase modulation, counter-screen for miR-21 project | P08659 | purified FLuc, Km substrates, luminescence inhibition | Potency, µM (top dose mostly 57.5 µM), for inactives: top-dose activity change, negative = inhibition, most hits filed as inhibitors | 360,000 tested, 6.9% active;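 further: plate controls were vehicle for no effect and reference inhibitor for full effect; nearly all actives have a fitted effect of over 55% in size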
Target sequence (P08659 whole entry, looked up): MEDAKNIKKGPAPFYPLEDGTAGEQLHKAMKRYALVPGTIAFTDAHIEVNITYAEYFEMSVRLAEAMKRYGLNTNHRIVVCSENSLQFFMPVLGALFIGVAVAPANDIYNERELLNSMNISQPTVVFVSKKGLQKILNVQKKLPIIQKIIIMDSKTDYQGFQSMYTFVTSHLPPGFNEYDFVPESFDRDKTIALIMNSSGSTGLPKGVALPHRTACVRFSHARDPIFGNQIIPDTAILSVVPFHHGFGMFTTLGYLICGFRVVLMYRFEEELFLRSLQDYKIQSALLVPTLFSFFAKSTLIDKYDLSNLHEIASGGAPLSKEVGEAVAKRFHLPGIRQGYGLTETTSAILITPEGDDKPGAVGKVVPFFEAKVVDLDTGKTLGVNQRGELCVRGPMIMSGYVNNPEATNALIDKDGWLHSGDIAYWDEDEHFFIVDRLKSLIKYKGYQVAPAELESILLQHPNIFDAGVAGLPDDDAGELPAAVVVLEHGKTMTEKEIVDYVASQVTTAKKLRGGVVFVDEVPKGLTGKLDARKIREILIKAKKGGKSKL
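Purified P. pyralis luciferase, 10 nM final, with Km-level 10 uM D-luciferin and 10 uM ATP in 50 mM Tris acetate pH 7.5, 10 mM Mg acetate, 0.01% Tween-20, 0.05% BSA; 6-point qHTS titration about 60 µM downward; luminescence read.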
Rab9 prom act: activates the Rab9 promoter | Huh7 Rab9 promoter-luciferase reporter, luminescence, 24 h | Potency, µM (highest dose often 9.22 µM), for the others: at the highest dose activation, negative = inhibition, usual class: activators | 320,000 tested, 2.8% active; further: % of control where 0% means no effect; nearly all actives have a fitted effect of over 60% in size
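Rab9 promoter-driven luciferase in stably transfected Huh7 cells; 1500 cells/well rested 2 h, exposed to compound in DMSO for 24 h at 37 °C, 5% CO2. Luminescence read 10 min after adding luciferase reagent at ambient temperature.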
NPC1 promoter act: activates the NPC1 promoter. Huh7 NPC1 promoter luciferase reporter, 24 h. Potency, µM (highest dose often 9.22 µM), inactives show at the top dose activation, most hits filed as activators. 320,000 tested, 2.4% active; further: % of control where 0% means no effect; nearly all actives have a fitted effect of over 60% in size
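Huh7 cells stably carrying NPC1 promoter–luciferase, plated in Opti-MEM with 10% FBS for 2 h, were exposed to compound in DMSO for 24 h at 37 °C; luciferase reagent was added for 10 min and luminescence read.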
Starred values were filed as active, the others as inactive; ? = inconclusive; . = no result given; [ ] = another dose, or the depositor's remark. The call rests on the fitted dose curve; in most records, active means well fitted curve in the direction sought with a large enough effect; inconclusive means small, poorly fitted or top-dose-only effect, or another doubt; inactive means no such curve, though single readings can be large; an effect the other way counts as inactive or inconclusive. Potency means the concentration at half of the fitted maximal effect.

SMILES	SMN2 splice up	ELG1 genotox	ELG1 repair inh	FLuc counter	Rab9 prom act	NPC1 promoter act
O=S(=O)(c1ccccc1)c1nc(-c2cccs2)oc1SCc1ccccc1F	10.5%	.	.	-0.6%	.	.
COc1ccc(C)cc1S(=O)(=O)Nc1cccc(-c2ccc(N3CCC(C)CC3)nn2)c1	.	.	.	2.39µM*	.	.
CSc1ccc(CSCC(=O)N2CCN(S(=O)(=O)c3ccc(C)cc3C)CC2)cc1	.	-5.3%	10µM*	6.0%	-11.6%	1.1%
O=C(N/N=C\c1cn[nH]c1-c1ccccc1)c1cccs1	19.4%	12.6%	3.5%	23.9µM*	0.7%	0.1%
COc1ccccc1NC(=S)N/N=C/c1cccc(C)c1	?	4.1%	?	-16.3%	-2.0%	-0.2%
CCOC(=O)C1CCCN(C(=O)c2ccc(NC(=O)CC3SC(N4CCCC4)=NC3=O)cc2)C1 (configuration not stated)	.	0.6%	6.1%	2.6%	-1.2%	-1.0%
CN(C)S(=O)(=O)c1ccc2c(c1)/C(=C/c1cc3c([nH]1)CCCC3)C(=O)N2	11.2µM*	?	15.7%	-20.3%	?	?
CSc1ccccc1C(=O)N1CCCC(CNC(=O)c2ccc(F)cc2)C1 (configuration not stated)	.	-0.6%	20.1%	-10.4%	-1.5%	-1.3%
CCc1ccc2c(c1)[C@H]1OCC[C@H]1[C@@H](c1cccs1)N2	-22.9%	2.7%	-1.0%	15.1µM*	-22.5%	-15.5%
COc1ccc(C(=O)N(Cc2ccccc2)c2cccc(C)c2)cc1	.	14.6µM*	?	-0.7%	?	?
Cc1cc(F)ccc1NC(=O)c1cc(S(=O)(=O)N2CCOCC2)cn1C	.	4.1%	4.3%	-2.7%	9.3%	-2.4%
O=C(Cn1cc[n+](Cc2ccccc2)c1)c1ccc([N+](=O)[O-])cc1	-27.1%	-8.0%	14.6µM*	-3.0%	1.6%	-6.3%
CCn1c(SCC(=O)Nc2cc(C)on2)nc2c(c1=O)SCC2	.	2.8%	-3.8%	0.3%	3.7%	2.3%
Cc1ccc(NC(=S)NC(=O)c2sc3ccccc3c2Cl)c(C(=O)O)c1	9.5%	-0.2%	?	26.9µM*	-1.7%	0.6%
COc1ccc2nc(C)cc(N/N=C/c3ccccc3)c2c1	.	4.2%	-8.5%	9.53µM*	-4.7%	-1.5%
Cc1ccc2cc(CN(CCCO)S(=O)(=O)c3cccc4nsnc34)c(=O)[nH]c2c1	-23.1%	-0.2%	9.2µM*	-1.1%	8.8%	5.8%
Cc1cc(/C=N/NC(=O)c2ccsc2)c(C)n1-c1cnccn1	23.7%	?	?	19µM*	?	18.3%
CCOc1ccc(CN2CCC(n3nccc3NC(=O)CCCc3ccccc3)CC2)cc1	.	-4.6%	?	0.6%	-8.4%	-2.1%
N/C(=N\OC(=O)COc1ccc(Br)cc1Cl)c1cccnc1	17.8µM*	?	?	8.49µM*	?	?
COc1ccc(CNC(=O)CCCCCNC(=O)N2CCn3c2nc2ccccc23)cc1	.	0.3%	-2.1%	16.9µM*	-1.8%	-13.8%
O=c1c2cnn(-c3ccccc3)c2ncn1Cc1cccnc1	-10.3%	-7.5%	-5.8%	-1.6%	-6.9%	1.9%
Cc1ccc(C(=O)CC(=O)c2cccc(F)c2)c(O)c1	-40.8%	?	0.0%	12µM*	13.8%	6.4%
COc1ccc(OC)c(NC(=O)COC(=O)COc2ccc(Nc3ccccc3)cc2)c1	.	1.8%	?	.	.	.
CCCC(=O)NC(c1ccco1)c1cc([N+](=O)[O-])c2cccnc2c1O (configuration not stated)	-79.4%	-4.1%	20.6µM*	?	-3.6%	-0.3%
N#Cc1ccccc1OCC(=O)OCC(=O)c1ccc[nH]1	.	-0.6%	0.0%	-5.7%	-5.0%	-5.7%
SMILES	SMN2 splice up	ELG1 genotox	ELG1 repair inh	FLuc counter	Rab9 prom act	NPC1 promoter act
CC(NC(=O)C1c2ccccc2Oc2ccccc21)C1CCCO1 (configuration not stated)	8.6%	2.0%	6.1%	-0.3%	-6.7%	-5.7%
COc1cc2ccccc2cc1C(=O)Nc1ccc(Cc2ccncc2)cc1	-4.5%	-16.2%	0.0%	?	14.2%	11.9%
CCc1nnc(NC(=O)CCN2C(=O)/C(=C/c3cc(OC)c(OC)c(OC)c3)SC2=S)s1	.	-0.1%	4.5%	-2.0%	-3.7%	-4.6%
COc1cc(NC(=O)c2csc(N)n2)cc(C(=O)Nc2cccc(C(F)(F)F)c2)c1	.	-14.4%	23.1µM*	?	-21.5%	20.8%
NS(=O)(=O)c1ccc(CCNc2ncnc3c2cnn3-c2cccc(Cl)c2)cc1	.	.	.	0.5%	.	.
O=C(NC1CC1)C1=C[C@@H](c2ccc3c(c2)OCO3)C[C@@H](OCCCCO)O1	.	3.8%	9.3%	-0.9%	-0.2%	-0.8%
O=C1c2ccccc2C(=O)c2c1oc(C(F)(F)F)c2C(=O)c1ccccc1	-65.3%	-12.9%	?	-5.1%	-25.8%	-34.7%
CN(CC(=O)Nc1ccc(F)cc1)C(=O)c1cc(-c2ccco2)nc2ccccc12	.	-37.0%	?	?	10.3%	-1.5%
CCCn1nc(C(=O)N2CCc3ccccc32)c2ccccc2c1=O	.	-2.9%	?	4.2%	-5.9%	-2.1%
Cc1ccc(C(=O)Nc2ccc(C(=O)N/N=C/c3cccnc3)cc2)cc1	.	5.4%	?	-14.4%	12.9%	7.5%
CCOC(=O)c1c(C)nc(C)c(C(=O)OCC)c1-c1cccc(N)c1	22.4µM*	-7.5%	-7.6%	-2.2%	-0.8%	-9.7%
CCC(CC)C(=O)OCc1cc(=O)n2nc(C3CC3)sc2n1	.	.	.	-3.9%	.	.
Cc1ccc(Cn2c(CO)cnc2SCC(=O)Nc2ccc(C)c(Cl)c2)cc1	.	.	.	-15.6%	.	.
Cc1sc(NC(=O)Cc2ccc3c(c2)OCO3)nc1-c1ccc2c(c1)CCN2C(=O)c1cccc(F)c1	-54.0%	-4.2%	?	7.0%	-16.0%	-15.9%
Cc1ccc(/C(O)=C2/C(=O)C(=O)N(Cc3ccco3)C2c2cccs2)cc1 (configuration not stated)	11.2%	1.5%	-2.0%	23.9µM*	-2.5%	-4.1%
CC(c1ccccc1)c1nnc(NC(=O)Nc2ccccc2F)s1 (configuration not stated)	.	3.9%	?	?	7.2%	?
Cc1cc(N2CCN(c3ccccc3)CC2)n2cc(-c3ccccc3)nc2n1	-10.1%	-4.5%	?	23.9µM*	0.7%	1.4%
Cc1nc2c(ccc3c([N+](=O)[O-])cccc32)c(C)c1C	5.2%	5.8%	11.8%	-18.4%	15.1%	12.1%
